SW480 rereplic = DNA re-replication induction in SW480 cells; SW480 DNA re-replication, Hoechst DNA content imaging, 48 h; Potency, µM (series often up to 46.1 µM), inactives show top-dose re-replication activation, hits mostly activators; 1.8% of 340,000 active; AID 624297; also: % of control where 0% means no effect; nearly all actives have a fitted effect of over 55% in size
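Quantitative HTS format with DMSO vehicle controls; 48 hr drug incubation at 37 C, then 40 min Hoechst staining and scanning imager measurement at 405 nm excitation.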
ELG1 DNA repair = ELG1-dependent DNA repair inhibition; HEK293T ELG1-luciferase reporter, luminescence, 16 h; DNA damage induced by 5-fluorouridine; Potency, µM (highest dose often 46.1 µM), for inactives: top-dose activity change, negative = inhibition, most hits filed as inhibitors; 2.3% of 330,000 active; also: % is scaled to controls: 0 for no effect and ±100 for the full control effect; nearly all actives have a fitted effect of over 55% in size
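Quantitative HTS, concentration-response format. 2,000 cells/well co-treated with 5-fluorouridine and compound, 16 hr in 5% CO2 at 37 °C; ONE-Glo luminescence read after 30 min.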
KB-3-1 cytotox = KB-3-1 parental cell cytotoxicity; KB-3-1 viability, CellTiter-Glo ATP luminescence, 72 h; Potency, µM (highest dose often 46.1 µM), actives largely listed as cytotoxic; 1.4% of 400,000 active; also: % is scaled to controls: 0 for no effect and ±100 for the full control effect; nearly all actives have a fitted effect of over 60% in size
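KB-3-1 cells, DMEM (no phenol red) + 10% FBS; compound by pin transfer, 72 h, 37 °C. Readout: CellTiter-Glo luminescence after 10 min. Data normalized, curve-fitted.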
MCF10A rereplic = DNA re-replication induction in MCF 10a cells; MCF 10A DNA re-replication, Hoechst nuclear intensity, 48 h; Potency, µM (doses to about 46.1 µM), for the others: at the highest dose activity, positive = re-replication, usual class: activators; 2.9% of 350,000 active; also: % of control where 0% means no effect; nearly all actives have a fitted effect of over 50% in size
KB-V1 MDR tox = KB-V1 MDR subline cytotoxicity. AID 1347076. KB-V1 MDR cells viability, CellTiter-Glo, 72 h. Potency, µM (highest dose often 46.1 µM), hits mostly cytotoxic. 3.4% of 400,000 active; also: % is scaled to controls: 0 for no effect and ±100 for the full control effect; nearly all actives have a fitted effect of over 60% in size
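Drug-selected KB-V1 cells, grown in DMEM lacking phenol red with 10% FBS, receive compound titrations; after three days at 37 degrees C, surviving cell ATP is quantified by CellTiter-Glo luminescence and responses normalized and curve-fitted.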
Numbers without * were called inactive; i = inactive; ? = inconclusive; . = no result shown; [ ] = remark or other dose. This is a sample that favours compounds with a hit; in the whole collection about 8.2% have one here. Calls follow the shape of the dose curve; as a rule, active = well fitted curve in the direction sought with a large enough effect; inconclusive = small, poorly fitted or top-dose-only effect, or another doubt; inactive = no such curve, though single readings can be large; an effect the other way counts as inactive or inconclusive. Potency is read from the fitted curve at half-maximal effect.

SMILES | SW480 rereplic | ELG1 DNA repair | KB-3-1 cytotox | MCF10A rereplic | KB-V1 MDR tox
O=C(C1=C[C@H](c2ccc(C(F)(F)F)cc2)C[C@H](OCc2ccc(CO)cc2)O1)N1CCCCCCC1 | 0%[9.22 µM] | ? | i | ? | ?
Cc1ccc(Oc2ccc(C(=O)NCc3ccncc3)cc2)cc1 | 2% | ? | i | 2% | 21µM*
COc1ccc(S(=O)(=O)N2CCN(c3ccccc3)CC2)cc1OC | ? | . | i | -15% | i
N#CCCn1cc(/C=N/NC(N)=S)c(-c2ccc(-c3ccccc3)cc2)n1 | ? | 26µM* | i | ? | i
O=C(O)c1ccc(-c2cccc(-c3nn4c(=O)cc(N5CCNCC5)nc4s3)c2)cc1 | . | . | i | . | i
O=C1C(=C(c2ccccc2)N2CCOCC2)Cc2ccccc21 | . | . | 7.3µM* | . | ?
CCN1CCN(Cc2ccc(NC(=O)c3cc(NC(=O)N4CCNC4=O)cc(OC)c3)cc2C(F)(F)F)CC1 | ? | ? | ? | 0% | ?
COc1ccc(-c2noc(CSc3nc4ccccc4c(=O)n3-c3ccccc3)n2)cc1OC | 15% | -11% | i | -1% | i
Cc1ccc(Nc2nc(CSc3nnc(-c4ccc(F)cc4)n3C)cs2)cc1 | ? | ? | ? | 13% | 6.5µM*
COc1ccc(CNC(=O)NC2CCCCC2)cc1 | 18µM* | ? | i | 3.7µM* | i
Cc1ccc(Cl)cc1NC(=O)Nc1cccs1 | 1% | ? | i | -3% | ?
CC1(Cc2ccc3c(c2)OCO3)C(=O)Nc2c(Cl)ccc(Cl)c21 (centres undefined) | . | . | i | . | i
COc1ccc(C2C(C(=O)Nc3cccc(OC)c3)c3ccccc3C(=O)N2C)cc1 (centres undefined) | -11% | -1% | i | 5% | ?
CCNC(=S)N(Cc1cccs1)Cc1cc2cc(OCC)ccc2[nH]c1=O | -5% | ? | i | -6% | 12µM*
Cc1ccc(C(=O)Nc2ccc(-c3nc4ccccc4[nH]3)cc2)cc1Br | . | . | i | . | i
CCN1CCN(c2nc(-c3ccccc3)c3ccccc3n2)CC1 | 21µM* | -12% | i | 15µM* | i
CC(C)(C)c1cc(NC(=O)Nc2ccc(Cl)cc2Cl)no1 | -38% | 13% | i | 18µM* | i
CCn1nc(C(=O)Nc2nc3ccc(C)cc3s2)c2ccccc2c1=O | 21µM* | 4% | i | 23µM* | i
O=C(Nc1cnn(Cc2ccc(Cl)cc2Cl)c1)c1cc(-c2cccs2)on1 | -7% | -14% | i | -11% | ?
N#CC1=C(N)C2=CCCC[C@H]2[C@H](c2cccc(F)c2)C1(C#N)C#N | 19% | -2% | i | 21µM* | i
COc1cc(C(=O)NN=Cc2ccc(N(C)C)cc2)cc(OC)c1OC | . | . | 1.5µM* | . | 3.7µM*
CCn1c(=O)c2c(nc(SCC(=O)NC3CCCC3)n2C)n(C)c1=O | -6% | -7% | i | -3% | i
CN(c1ccccc1)S(=O)(=O)c1cc(C(=O)N2CCN(c3ccccn3)CC2)ccc1Cl | -4% | 15µM* | ? | 7% | 23µM*
CC1(C(=O)Nc2cccc(C#N)c2)CCN1C(=O)c1ccccc1CCc1ccccc1 (centres undefined) | . | . | i | . | i
CCOC(=O)Nc1sc2c(c1C(N)=O)CCCC2 | . | . | i | . | i
SMILES | SW480 rereplic | ELG1 DNA repair | KB-3-1 cytotox | MCF10A rereplic | KB-V1 MDR tox
CN(c1ccc(F)cc1)S(=O)(=O)N1CCCC(C(=O)NCc2ccccc2Cl)C1 (centres undefined) | . | . | 16µM* | . | i
C=CCOc1ccc(CN(C)C(=O)CNC(=O)c2ccc(-c3ccccc3)cc2)cc1 | ? | 23µM* | 4.6µM* | -1% | 2.3µM*
COCCCn1c(SCC(=O)c2ccccc2)nc2ccccc2c1=O | -3% | ? | i | ? | ?
Cc1nc(Sc2nnnn2C2CC2)c2c(-c3ccccc3)csc2n1 | . | . | ? | . | i
CC(C)n1cnc2c(NCc3ccc(S(N)(=O)=O)cc3)nc(NCc3ccc(S(N)(=O)=O)cc3)nc21 | -8% | 1% | i | -4% | i
CCOC(=O)[C@]12CCCC=C1N(Cc1cccc3ccccc13)C(=O)[C@H](CC(=O)N1CCSCC1)C2 | . | . | i | . | 18µM*
O=C(NC1CCCCC1)c1ccc(S(=O)(=O)N2CCCC2)cc1 | 1% | -7% | i | 14% | 16µM*
CCOc1ccc(-c2cn3c(n2)sc2cc(C(=O)NCCCN4CCCCC4)ccc23)cc1 | . | . | ? | . | 21µM*
O=C(N/N=C/c1ccc(F)cc1)c1cccc(NC(=O)c2ccc(F)cc2)c1 | 2% | -4% | ? | 21µM* | i
CCc1nnc(NC(=O)c2ccc(S(=O)(=O)N(CC)Cc3ccccc3)cc2)o1 | 23% | -14% | ? | ? | ?
CCCOc1ccc(C(=O)NCC(c2cccs2)N(C)C)cc1OC (centres undefined) | 5% | 6% | i | 35% | i
CCc1nc2c(OCc3ccc(F)cc3)cccn2c1N(C)C(=O)COc1ccccc1 | . | . | 23µM* | . | 6.5µM*
CC(=O)Nc1nc(-c2ccc([N+](=O)[O-])cc2)cs1 | -42% | 3% | i | 0% | i
O=C(Cn1cnc2c(nnn2Cc2ccc(F)cc2)c1=O)Nc1ccc2c(c1)OCCO2 | ? | 8% | i | 16µM* | i
O=C(NC1CCCCC1)N1CCCC(c2nc3ccccc3[nH]2)C1 (centres undefined) | -1% | -10% | i | -5% | 21µM*
CC(Oc1ccc(Cl)cc1)C(=O)N1CCN(C(=O)c2ccco2)CC1 (centres undefined) | -10% | -18% | i | -5% | 21µM*
OCCCNc1ncnc2c1ncn2[C@H]1CN(C2CCCC2)C[C@@H](CO)O1 | . | . | i | . | i
COc1ccc(-n2cnc3ccccc32)cc1 | -4% | 8.2µM* | i | -2% | i
NC(=O)C1CCN(c2ccc3c(c2)S(=O)(=O)c2ccccc2C3=O)CC1 | 0% | . | i | 3% | i
COc1cc(NC(=O)C2CC(c3cccc(OC)c3OC)=NO2)cc(OC)c1OC (centres undefined) | ? | 12µM* | ? | 16µM* | i
COc1cccc(-n2nnc3c(=O)n(Cc4ccc(Br)cc4)cnc32)c1 | -4% | 0% | i | 22% | i
O=C(NCc1ccccc1Cl)[C@H]1CCCN1C(=O)[C@H]1CCCN1C(=O)c1ccccc1 | . | . | i | . | i
C=CCc1c(C)nc(-c2ccccc2)nc1N/N=C/c1ccncc1 | 23µM* | ? | i | 25% | i
